A selection: hits, their analogues and other compounds. The true share with any hit is near 0.54%.
mIDH1 inhibitor = qHTS for Inhibitors of mutant isocitrate dehydrogenase 1 (IDH1): qHTS | Potency, µM (top dose mostly 76.6 µM), for inactives: top-dose activity change, negative = inhibition, hits mostly inhibitors | IDH1-R132H enzyme, NADPH consumption, diaphorase/resazurin fluorescence | 390,000 tested, 0.093% active | Isocitrate dehydrogenase [NADP] cytoplasmic (Homo sapiens), O75874; note: potency is the fitted concentration of half-maximal effect; % is set by controls: 0 for no effect and ±100 for the full control effect; nearly all actives have a fitted effect of over 65% in size
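IDH1-R132H (0.5 ug/mL) preincubated 30 min with compound, then NADPH (0.016 mM) and alpha-KG (2 mM) added; 80 min at RT, pH 7.5. Remaining NADPH coupled via diaphorase/resazurin to fluorescence (540/590 nm); concentration-response curves normalized to no-enzyme control.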
pAkt inh = HTS Assay for Inhibitors of Akt Phophorylation: Primary Screen; 360,000 tested, 0.32% active; activity change, % for hits at 50 µM; AID 651550, 2012; Neuro2A IGF-stimulated pAkt S473 HTRF, 20 min; stronger effect = lower value; in the data active = activity change below about -80%; inconclusive = mostly about -51% to -80%; note: % is set by controls: 0 for no effect and ±100 for the full control effect
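Single-point screen (50 µM final compound) in Neuro2A cells stimulated 20 min with 6 nM IGF at 37 deg C. After lysis, Ser473-phosphorylated Akt read by HTRF (ex 330 nm, em 615/665 nm) as the 665/615 ratio.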
Menin MLL FP TR = qHTS Assay for Inhibitors Targeting the Menin-MLL Interaction in MLL Related Leukemias: Competition With Texas Red Labeled MLL-derived Mutant Peptide; O00255; Menin + Texas Red MLL mutant peptide, fluorescence polarization; Potency, µM (doses to about 61.6 µM), for inactives: at the top dose FP activity change, negative = inhibition, most hits filed as inhibitors; 270,000 tested, 0.23% active; active = well fitted inhibition curve with a large enough effect in the polarisation, with a control signal flat, not every such curve was filed as active; inconclusive = small, poorly fitted or top-dose-only effect, or effect the other way, or a change in a side signal; inactive = no such curve, though single readings can be large or run the other way; the % refers to the polarisation; note: potency is the fitted concentration of half-maximal effect; % of control where 0% means no effect
Target sequence (O00255 whole entry, looked up): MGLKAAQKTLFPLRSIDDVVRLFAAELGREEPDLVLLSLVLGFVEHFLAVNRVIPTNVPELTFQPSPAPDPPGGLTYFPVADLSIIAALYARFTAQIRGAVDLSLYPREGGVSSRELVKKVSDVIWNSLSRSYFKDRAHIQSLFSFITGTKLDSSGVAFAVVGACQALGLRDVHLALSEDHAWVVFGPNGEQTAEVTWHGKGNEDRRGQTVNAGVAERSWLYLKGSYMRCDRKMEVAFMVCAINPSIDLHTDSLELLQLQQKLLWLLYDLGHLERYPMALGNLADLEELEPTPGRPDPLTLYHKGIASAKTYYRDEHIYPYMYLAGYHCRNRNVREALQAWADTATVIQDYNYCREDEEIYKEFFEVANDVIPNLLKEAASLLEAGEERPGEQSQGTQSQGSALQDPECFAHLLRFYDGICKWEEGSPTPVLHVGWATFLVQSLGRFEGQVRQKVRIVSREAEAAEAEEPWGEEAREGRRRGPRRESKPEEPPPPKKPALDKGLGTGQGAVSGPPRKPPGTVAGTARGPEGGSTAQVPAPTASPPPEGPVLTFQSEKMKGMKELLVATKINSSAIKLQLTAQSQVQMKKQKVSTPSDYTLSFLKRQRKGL
LDHA block = qHTS assay for inhibitors of human lactate dehydrogenase; purified LDHA, NADH/diaphorase-resazurin fluorescence; stronger effect = lower value; 480,000 tested, 0.15% active; activity change, % (values are at about 110 or 230 µM); in the data active = activity change below about -30%; inconclusive = mostly about -25% to -30%;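 note: plate controls were DMSO wells for no effect and wells without enzyme for full effect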
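Remaining NADH was detected by diaphorase (0.133 mg/mL) converting 37 µM resazurin to fluorescent resorufin, read at 0 and 20 minutes. The preceding 5-minute room-temperature reaction used 2 nM LDHA, 0.2 mM sodium pyruvate and 0.06 mM NADH at pH 7.4.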
Menin-MLL FL inh = qHTS Assay for Inhibitors Targeting the Menin-MLL Interaction in MLL Related Leukemias: Competition With Fluorescein Labeled MLL-derived Peptide | Fluorescence polarization, fluorescein-MLL peptide displacement from menin | FP activity change, % at 61.4 µM | 290,000 tested, under 10 active | AID 1766, 2009; active = well fitted curve in the direction sought with a large enough effect in the polarisation, not every such curve was filed as active; inconclusive = small, poorly fitted or top-dose-only effect, or effect the other way, or a change in a side signal; inactive = no such curve, though single readings can be large or run the other way; the % refers to the polarisation; note: % of control where 0% means no effect
CXXC DNA block = qHTS Fluorescence Polarization Assay for Inhibitors of MLL CXXC domain - DNA interaction; MLL-CXXC / FITC-HOXA9 DNA fluorescence polarization; Potency, µM (highest dose often 115 µM), for inactives: at the top dose activity change, negative = inhibition, usual class: inhibitors; 290,000 tested, 0.037% active; AID 2662, 2010; active = well fitted inhibition curve with a large enough effect in the polarisation, with a control signal flat, not every such curve was filed as active; inconclusive = small, poorly fitted or top-dose-only effect, or effect the other way, or a change in a side signal; inactive = no such curve, though single readings can be large or run the other way; the % refers to the polarisation; note: potency is the fitted concentration of half-maximal effect
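Purified MLL-CXXC (added from a 7 uM solution) was preincubated 5 min at ambient with pinned compounds in 50 mM Tris-HCl pH 7.5, 50 mM NaCl, 1 mM DTT, 0.05% BSA. Fluorescein-labeled HOX-A9 DNA (50 nM solution) followed, 30 min, then polarization read.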
IDH1 autofl = qHTS for Inhibitors of mutant isocitrate dehydrogenase 1 (IDH1): Cherrypicks Autofluorescence Interference | 750 tested, under 10 active | shares compounds with mIDH1 inhibitor | AID 623980, 2012 | Resorufin detection reagent fluorescence interference, cell-free | inhibition of signal, % at 51.2 µM;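 note: 0% = wells with normal resorufin and full inhibition = wells lacking resorufin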
IDH1 WT = qHTS for Inhibitors of mutant isocitrate dehydrogenase 1 (IDH1): Cherrypicks in WT IDH1; AID 623995, 2012; WT IDH1 enzyme, NADPH diaphorase/resazurin fluorescence; 750 tested, 9% active; shares compounds with mIDH1 inhibitor; Potency, µM (highest dose often 115 µM), for the others: at the top dose activity change, negative = inhibition, most hits filed as inhibitors;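 note: potency is the fitted concentration of half-maximal effect; 0% = full WT IDH1 enzyme control and full inhibition = no enzyme wells; nearly all actives have a fitted effect of over 55% in size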
IDH1 R132H conf = qHTS for Inhibitors of mutant isocitrate dehydrogenase 1 (IDH1): Confirmation of Cherrypicks. shares compounds with mIDH1 inhibitor. IDH1 R132H enzyme, NADPH diaphorase/resazurin fluorescence. 750 tested, 83% active. Potency, µM (top dose mostly 76.6 µM), for the others: top-dose activity change, negative = inhibition, most hits filed as inhibitors; note: potency is the fitted concentration of half-maximal effect; nearly all actives have a fitted effect of over 50% in size
* hit, by the source's call; i = inactive; ? = inconclusive; nt = no result shown. Unless noted, calls come from the whole dose curve; as a rule, active = well fitted curve in the direction sought with a large enough effect; inconclusive = small, poorly fitted or top-dose-only effect, or another doubt; inactive = no such curve, though single readings can be large; an effect the other way counts as inactive or inconclusive.

SMILES	mIDH1 inhibitor	pAkt inh	Menin MLL FP TR	LDHA block	Menin-MLL FL inh	CXXC DNA block	IDH1 autofl	IDH1 WT	IDH1 R132H conf
Cc1ccc(-c2nn3c(-c4ccccc4C)nnc3c3ccccc23)cc1	40µM*	nt	nt	-4	nt	nt	1	-2%	22µM*
CCOC(=O)C1=C(Nc2ccccc2)O/C(=C\c2c(F)cccc2F)C1=O	nt	nt	nt	-3	nt	nt	nt	nt	nt
Brc1cccc(OCCN2CCOCC2)c1	10%	i	-1%	-21	-2	0%	nt	nt	nt
CC(C)N(C(=O)COC(=O)c1ccc2ccccc2n1)C(C)C	nt	nt	nt	-4	nt	nt	nt	nt	nt
Cc1ccc(N2C(=O)c3n[nH]c(C)c3C2c2ccc(Cl)cc2)cc1 (configuration not stated)	?	nt	nt	-11	nt	nt	-3	-3%	45µM*
Cc1ccc(C)c(N(C)C(=O)c2cc3c(=O)[nH]c4ccc(C)cc4c3s2)c1	21µM*	i	nt	-5	-1	5%	-3	?	11µM*
Cc1ccc(NC2c3ncccc3C(=O)N2Cc2cccs2)cc1 (configuration not stated)	52µM*	i	0%	-2	2	6%	-3	2%	-21%
CCOc1ccc(CCC2CCN(C(=O)Nc3ccccc3)CC2)cc1	nt	nt	nt	-22	nt	nt	nt	nt	nt
COc1ccc(NC(=O)CCN2CCN(S(=O)(=O)c3ccc(C(C)C)cc3)CC2)cc1	-6%	i	-1%	-1	1	-3%	nt	nt	nt
CCC(=O)C1=C(c2ccc(Cl)cc2)N(C(=O)CC)n2c(C)nnc2S1	45µM*	nt	nt	-12	nt	nt	-13	299%	14µM*
COc1ccc(/C=C(/C#N)c2nc3ccc(C)cc3[nH]2)cc1O	nt	nt	nt	-2	nt	nt	nt	nt	nt
Cc1c(C#N)c(N)nc2c3c(sc12)NC(=O)CC3c1ccc(Cl)cc1 (configuration not stated)	29µM*	i	-4%	-2	9	9%	3	9%	16µM*
CCCCCn1c(=N)c(S(=O)(=O)c2ccccc2)cc2c(=O)n3ccccc3nc21	20µM*	nt	nt	-10	nt	nt	2	5%	7.9µM*
COc1cc(CCc2ccccc2)c(C(=O)O)c(O)c1CC=C(C)C	3%	i	nt	3	nt	nt	nt	nt	nt
COc1ccc(N(C(=O)c2ccco2)C(C(=O)NC2CCCC2)c2ccccc2)cc1 (configuration not stated)	?	i	?	-4	1	-5%	0	11%	40µM*
O=C(NC1CCCCC1)C(c1cccs1)N(C(=O)c1ccco1)c1ccc2c(c1)OCCO2 (configuration not stated)	?	i	-12%	9	-2	16%	-1	-20%	?
Cc1ccc(NC(=O)CC2C=CCC2)cc1C (configuration not stated)	nt	nt	nt	0	nt	nt	nt	nt	nt
Cc1cc(C)cc(OCCOC(=O)c2cc(Cl)ccc2O)c1	nt	nt	nt	-6	nt	nt	nt	nt	nt
O=C(c1ccc(Cl)cc1)c1c[nH]c(C(=O)C(Cl)(Cl)Cl)c1	?	i	0%	-1	1	9%	-11	1%	25µM*
O=C(NC1CCCCC1)N(Cc1ccc(F)cc1)Cc1nc2ccccc2c(=O)[nH]1	?	i	?	-4	0	-3%	0	10%	28µM*
O=C(Nc1ccc(NC(=O)c2ccc(Cl)cc2Cl)cc1)c1ccc2c(c1)OCO2	1%	i	?	-1	-6	27%	nt	nt	nt
CC(=O)N1CCc2c(sc3c2c(=O)n(-c2ccc(C)cc2)c(=O)n3Cc2c(F)cccc2Cl)C1	?	nt	nt	-2	nt	nt	3	35µM*	22µM*
O=C(CSc1nnc(Cc2cccs2)n1C1CCCCC1)N1CCCCCC1	nt	nt	nt	-1	nt	nt	nt	nt	nt
CC1(c2ccccc2)O[C@@H]2C[C@H]3[C@@H]4CCC5=CC(=O)C=C[C@]5(C)[C@@]4(F)[C@@H](O)C[C@]3(C)[C@]2(C(=O)CO)O1 (some centres not stated)	29µM*	i	nt	-4	-5	0%	-6	-14%	5µM*
COc1ccc(-c2c3c(nc4sc5c(=O)[nH]c(C)nc5c24)CCC3)cc1	21µM*	i	-10%	3	-2	-10%	-6	-4%	7.1µM*
SMILES	mIDH1 inhibitor	pAkt inh	Menin MLL FP TR	LDHA block	Menin-MLL FL inh	CXXC DNA block	IDH1 autofl	IDH1 WT	IDH1 R132H conf
Cc1cc(O)c(C(C)C)cc1C1(c2cc(C(C)C)c(O)cc2C)OC(=O)c2ccccc21	16µM*	i	-13%	0	1	17%	0	-6%	16µM*
CCC1C2CN(C(C)=O)CC=C2C(C#N)=C(N)C1(C#N)C#N (configuration not stated)	?	i	8%	6	1	-4%	-8	38%	45µM*
N/C(=N\OC(=O)/C=C/c1ccccc1)c1ccccn1	15%	i	-26%	-3	1	-14%	nt	nt	nt
CCOC(=O)c1c(NC(=O)/C=C/C(=O)O)sc(C)c1-c1ccc(C)c(C)c1	23µM*	i	18%	-7	1	-16%	-4	?	45µM*
Brc1ccc2c(c1)C(c1cccs1)=NNC(c1cccnc1)=N2	29µM*	?	6%	4	2	1%	-10	-4%	22µM*
COc1cc(C(=S)N2CCN(C(c3ccccc3)c3ccccc3)CC2)cc(OC)c1O	?	i	9%	0	4	11%	-7	6%	22µM*
